This is an account of results in PubChem BioAssay (EPA / NIEHS).

Structures are written as SMILES. The source made the active and inactive calls. Rule for the calls: active = hit-call score of the fitted dose curve at least 0.9, where 1 is the maximum; inactive = score below 0.9.

Read-out in assay [1]: Interleukin-8 (IL8), CXCL8 (gene 3576)
Kind of assay: BSK_3C_IL8: BioMAP Diversity Plus: 3C Assay for Interleukin-8 (IL8) Biomarker Activity (AID 2283020). Particulars: primary human endothelial cells (HUVEC); actives raise or lower the signal. The method, boiled down: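 ELISA read-out of IL-8 from human umbilical vein endothelium, measured 24 h after chemical dosing. Activity is expressed relative to DMSO negative control, with both increases and decreases fitted.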

Read-out in assay [2]: Monokine induced gamma interferon (MIG), CXCL9 (gene 4283)
The experiment in a line: BSK_3C_MIG: BioMAP Diversity Plus: 3C Assay for Monokine induced gamma interferon (MIG) Biomarker Activity (AID 2283021). Particulars: primary human endothelial cells (HUVEC); actives raise or lower the signal. The method, boiled down: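 Read-out is ELISA detection of MIG on human umbilical vein endothelial cells, taken 24 h after dosing. Gain or loss of signal was scored relative to DMSO controls using bidirectional curve fitting.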

Assay [3] can be described thus: BSK_3C_SRB: Viability Assessment in the BioMAP Diversity Plus: 3C Assay (AID 2283023).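 Note: fitted both ways against DMSO so a hit may be signal rise or drop.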 Particulars: primary human endothelial cells (HUVEC). The method, boiled down:
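Absorbance at 560 nm of sulforhodamine B-stained (0.1%) total protein served as a cytotoxicity readout in human umbilical vein endothelial cells, 24 h after chemical treatment. Signal was fitted bidirectionally relative to DMSO.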

Read-out in assay [4]: Matrix Metallopeptidase 1 (MMP1), MMP1 (gene 4312)
Kind of assay: BSK_BE3C_MMP1: BioMAP Diversity Plus: BE3C Assay for Matrix Metallopeptidase 1 (MMP1) Biomarker Activity (AID 2283024). The conditions noted are these: primary human bronchial epithelial cells; actives raise or lower the signal. In short, it runs like this: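 Human bronchial epithelial cells (BE3C system) exposed to compound for 24 h; MMP1 then quantified by ELISA. Activity was fitted in both directions relative to DMSO.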

The nature of assay [5]: BSK_3C_Vis: BioMAP Diversity Plus: 3C Assay for Morphology Visualization (AID 2283025).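 For AC50: light microscopy image of cell morphology used as background control.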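 Note: fitted both ways so gain or loss versus DMSO counts.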 The conditions noted are these: primary human endothelial cells (HUVEC). The method, boiled down:
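Chemicals were added to primary human umbilical vein endothelium, cells were incubated 24 h, and morphology was then visualized by light microscopy. Gain or loss of signal was fitted bidirectionally relative to DMSO.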

Read-out in assay [6]: Pselectin, SELP (gene 6403)
Kind of assay: BSK_4H_Pselectin: BioMAP Diversity Plus: 4H Assay for Pselectin Biomarker Activity (AID 2283026). The conditions noted are these: primary human endothelial cells (HUVEC); actives raise or lower the signal. The method, boiled down: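 ELISA read-out of P-selectin on human umbilical vein endothelium after 24 h of dosing. Values derive from bidirectional fitting relative to DMSO. Parallel SRB protein staining flagged overt cytotoxicity.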

A short description of assay [7]: BSK_4H_SRB: Viability Assessment in the BioMAP Diversity Plus: 4H Assay (AID 2283027).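 For AC50: curves fitted both ways versus DMSO so AC50 may be loss or gain.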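 Note: cells exposed to compound for 24 h before staining.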 Particulars: primary human endothelial cells (HUVEC). In short, it runs like this:
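Absorbance at 560 nm of SRB-stained total protein served as the viability read-out in confluent primary human umbilical vein endothelium 24 h after chemical treatment. Curves were fitted bidirectionally against DMSO as negative control.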

The nature of assay [8]: BSK_BE3C_SRB: Viability Assessment in the BioMAP Diversity Plus: BE3C Assay (AID 2283028).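 For AC50: fitted both ways so AC50 may mark signal gain or loss versus DMSO.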 The conditions noted are these: primary human bronchial epithelial cells. The method, boiled down: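 Cells (human bronchial epithelial, primary) are treated with chemicals, and after 24 h the parallel cultures are fixed in 10% TCA. These are then stained with 0.1% SRB and read at 560 nm. Gain or loss of signal is fitted relative to DMSO.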

Read-out in assay [9]: Thrombomodulin, THBD (gene 7056)
Kind of assay: BSK_3C_Thrombomodulin: BioMAP Diversity Plus: 3C Assay for Thrombomodulin Biomarker Activity (AID 2283029). The conditions noted are these: primary human endothelial cells (HUVEC); actives raise or lower the signal. In short, it runs like this: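 Read-out is ELISA of thrombomodulin on human umbilical vein endothelium 24 h after chemical dosing. Gain or loss of signal is scored relative to DMSO. Overt cytotoxicity is checked in parallel cultures by sulforhodamine B staining.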

Read-out in assay [10]: Urokinase-type plasminogen activator receptor (uPAR), PLAUR (gene 5329)
Kind of assay: BSK_4H_uPAR: BioMAP Diversity Plus: 4H Assay for Urokinase-type plasminogen activator receptor (uPAR) Biomarker Activity (AID 2283030). The conditions noted are these: primary human endothelial cells (HUVEC); actives raise or lower the signal. The method, boiled down:
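Cell-surface uPAR ELISA signal, measured 24 h after dosing human umbilical vein endothelial cells, was analyzed with bidirectional fitting relative to DMSO. Parallel SRB staining of total protein tracked overt cytotoxicity.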

Read-out in assay [11]: Vascular endothelial growth factor receptor 2 (Homo sapiens) (UniProt P35968)
Kind of assay: BSK_4H_VEGFRII: BioMAP Diversity Plus: 4H Assay for Vascular endothelial growth factor receptor 2 (VEGFR2) Biomarker Activity (AID 2283031). Particulars: primary human endothelial cells (HUVEC); actives raise or lower the signal. The method, boiled down: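 ELISA read-out of VEGFRII in primary human umbilical vein endothelium, taken 24 h after chemical treatment. Responses are expressed relative to DMSO, with bidirectional fitting.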

Read-out in assay [12]: Human Leukocyte Antigen - DR isotype (HLADR), HLA-DRA (gene 3122)
The experiment in a line: BSK_BE3C_HLADR: BioMAP Diversity Plus: BE3C Assay for Human Leukocyte Antigen - DR isotype (HLADR) Biomarker Activity (AID 2283032). Particulars: primary human bronchial epithelial cells; actives raise or lower the signal. In short, it runs like this:
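ELISA read-out of HLA-DR on human lung bronchial epithelial primary cells, measured 24 h post-dosing. Both increases and decreases were scored relative to DMSO vehicle.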

Read-out in assay [13]: Vascular cell adhesion molecule 1 (VCAM1), VCAM1 (gene 7412)
The experiment in a line: BSK_4H_VCAM1: BioMAP Diversity Plus: 4H Assay for Vascular cell adhesion molecule 1 (VCAM1) Biomarker Activity (AID 2283033).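 Note: cell-surface VCAM-1 protein measured by ELISA.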 Particulars: primary human endothelial cells (HUVEC); actives raise or lower the signal. The method, boiled down:
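ELISA read-out of VCAM-1 on human umbilical vein endothelium 24 hours after chemical dosing; gain or loss of signal was fitted relative to DMSO, with sulforhodamine B staining of parallel cultures flagging overt cytotoxicity.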

Read-out in assay [14]: Interferon-gamma inducible Protein 10 (IP10), CXCL10 (gene 3627)
Kind of assay: BSK_BE3C_IP10: BioMAP Diversity Plus: BE3C Assay for Interferon-gamma inducible Protein 10 (IP10) Biomarker Activity (AID 2283034). The conditions noted are these: primary human bronchial epithelial cells; actives raise or lower the signal. The method, boiled down: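 Chemical is dosed onto human lung bronchial epithelial primary cells, cultures are incubated 24 h, and IP-10 is then quantified by ELISA. Gain or loss of signal is fitted in both directions relative to DMSO.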

Read-out in assay [15]: Monokine induced gamma interferon (MIG), CXCL9 (gene 4283)
Kind of assay: BSK_BE3C_MIG: BioMAP Diversity Plus: BE3C Assay for Monokine induced gamma interferon (MIG) Biomarker Activity (AID 2283035).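 Note: MIG protein measured by ELISA in BE3C cultures after 24 h of dosing.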 The conditions noted are these: primary human bronchial epithelial cells; actives raise or lower the signal. In short, it runs like this: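 MIG level was determined by ELISA after 24 h chemical treatment of primary human bronchial epithelial cells. Values were fitted bidirectionally with DMSO as the negative control and activity baseline.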

Read-out in assay [16]: Transforming growth factor beta 1 (TGFb1), TGFB1 (gene 7040)
Kind of assay: BSK_BE3C_TGFb1: BioMAP Diversity Plus: BE3C Assay for Transforming growth factor beta 1 (TGFb1) Biomarker Activity (AID 2283036;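 for outcome: TGF-b1 protein level measured by ELISA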). Particulars: primary human bronchial epithelial cells; actives raise or lower the signal. In short, it runs like this: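 Primary human lung bronchial epithelial cells; compound exposure 24 h; TGF-b1 by ELISA; bidirectional fit, DMSO baseline. Parallel SRB total-protein staining for cytotoxicity.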

Read-out in assay [17]: urokinase plasminogen activator (uPA), PLAU (gene 5328)
Kind of assay: BSK_BE3C_uPA: BioMAP Diversity Plus: BE3C Assay for urokinase plasminogen activator (uPA) Biomarker Activity (AID 2283038).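 Note: uPA protein level quantified by ELISA in cell cultures; uPA read one day after compound addition.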 The conditions noted are these: primary human bronchial epithelial cells; actives raise or lower the signal. The method, boiled down: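 Bronchial epithelial cells (human, primary); chemical 24 h; uPA by ELISA; bidirectional fit vs DMSO. SRB (0.1%, after 10% TCA fixation, 560 nm) in parallel cultures for cytotoxicity.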

Read-out in assay [18]: Urokinase-type plasminogen activator receptor (uPAR), PLAUR (gene 5329)
The experiment in a line: BSK_BE3C_uPAR: BioMAP Diversity Plus: BE3C Assay for Urokinase-type plasminogen activator receptor (uPAR) Biomarker Activity (AID 2283039).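 For outcome: cells exposed to compound for one day before measurement.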 Particulars: primary human bronchial epithelial cells; actives raise or lower the signal. The method, boiled down:
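Human bronchial epithelial primary cells; chemical exposure 24 h; uPAR by ELISA; bidirectional fit vs DMSO control.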

Read-out in assay [19]: Plasminogen activator inhibitor-1 (PAI1), SERPINE1 (gene 5054)
The experiment in a line: BSK_BE3C_PAI1: BioMAP Diversity Plus: BE3C Assay for Plasminogen activator inhibitor-1 (PAI1) Biomarker Activity (AID 2283037). Particulars: primary human bronchial epithelial cells; actives raise or lower the signal. The method, boiled down: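 Primary human lung bronchial epithelial cells; chemical dosing; 24 h; PAI-1 measured by ELISA; bidirectional fit referenced to DMSO as negative control.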

For `CCOC(=O)CC(SP(=O)(OC)OC)C(=O)OCC` (configuration not stated), the result in assay [1], in [2], in assay [3], in assay [4], in assay [5] and in [6] was inactive. Moreover, the outcome in assay [7], in assay [8], in assay [9], in assay [10], in assay [11] and in assay [12] was inactive. Moreover, the outcome in [13], in [14], in assay [15], in assay [16], in assay [17] and in [18] was inactive.

As usually defined, the AC50 is the concentration giving half of the maximal activity seen. On to `CON=C(C(=O)OC)c1ccccc1CON=C(C)c1cccc(C(F)(F)F)c1`, for which the AC50 is 1.76 µM (active) in [1]; 10.4 µM (active) in assay [3]; 5.67 µM (active) in [7]; 3.92 µM (active) in assay [9]; 20 µM (active) in [14]; 5.37 µM (active) in assay [18]. In addition, the outcome in assay [2], in [4], in assay [5], in [6], in assay [8] and in [10] was inactive. Further, the outcome in assay [11], in assay [12], in assay [13], in assay [15], in [16] and in assay [17] was inactive.

For the molecule `O=c1ccc(=O)[nH][nH]1`, the result in assay [1], in [2], in [3], in assay [4], in assay [5] and in [6] was inactive. The result in [7], in [8], in assay [9], in assay [10], in [11] and in assay [12] was inactive. The outcome in [13], in assay [14], in assay [15], in assay [16], in assay [19] and in [17] was inactive. For the same molecule, in assay [18], the result was inactive.

As for `CCC(=O)Nc1ccc(Cl)c(Cl)c1`, the outcome in assay [1], in [2], in assay [3], in assay [4], in [6] and in [7] was inactive. Also, the result in [8], in assay [9], in [10], in assay [11], in [12] and in [13] was inactive. In addition, the outcome in assay [15], in [19], in assay [17] and in [18] was inactive. For the same molecule, the AC50 in assay [5] was 9.8 µM (active); in [14] it was 27.2 µM (active); in [16] it was 3.97 µM (active).

On to `CCOP(=S)(OCC)Oc1ccc2c(C)c(Cl)c(=O)oc2c1`, for which the outcome in [1], in [2], in assay [3], in assay [4], in assay [5] and in [6] was inactive. Besides, the result in assay [7], in [10], in [11], in [12], in [13] and in [14] was inactive. Besides, the outcome in assay [15], in assay [16], in assay [17] and in [18] was inactive. The concentration at half-maximal activity (AC50) in assay [8] was 20 µM (active); in assay [9], 6.69 µM (active).
